High-throughput results deposited in PubChem by The Scripps Research Institute Molecular Screening Center.
Most compounds without a hit are left out; they make up all but 3.5% or so of the library.
TEAD-YAP block = TEAD-YAP interaction inhibition, primary screen, TEAD-YAP interaction inhibitor project, luminescence, HEK-TIYL cells. TEAD-Gal4/YAP UAS-luciferase luminescence. inhibition, % at 9.12 µM. hit rate 1.4% among 640,000. AID 1259422, 2018; in the data active means inhibition above about 32%
FBW7 activator = FBW7 E3 ligase activators, primary screen, biochemical, AlphaScreen, human; AID 1259310, 2017; normalized activity (activation), % at 26.1 µM; AlphaScreen FBW7–phospho-cyclin E peptide binding, activator screen; hit rate 0.13% among 650,000; in the data active means normalized activity above about 1.9%;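 further: purified mutant Fbw7 with reduced substrate affinity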
GPR151 activ = activators of human GPR151, primary screen, cell-based, PathHunter beta-arrestin, luminescence. G-protein coupled receptor 151 (Homo sapiens), Q8TDV0. PathHunter beta-arrestin GPR151 cells. activation, % at 11.2 µM. hit rate 1% among 650,000; in the data active means activation above about 4.9%
MITF inh = MITF inhibitors, primary screen, biochemical, AlphaScreen, human. hit rate 0.91% among 650,000. AlphaScreen MITF homodimerization, bead proximity signal. Microphthalmia-associated transcription factor (Homo sapiens), O75030. inhibition, % at 2.6 µM. AID 1259374, 2018; in the data active means inhibition above about 50%
Target sequence (O75030 whole entry, looked up): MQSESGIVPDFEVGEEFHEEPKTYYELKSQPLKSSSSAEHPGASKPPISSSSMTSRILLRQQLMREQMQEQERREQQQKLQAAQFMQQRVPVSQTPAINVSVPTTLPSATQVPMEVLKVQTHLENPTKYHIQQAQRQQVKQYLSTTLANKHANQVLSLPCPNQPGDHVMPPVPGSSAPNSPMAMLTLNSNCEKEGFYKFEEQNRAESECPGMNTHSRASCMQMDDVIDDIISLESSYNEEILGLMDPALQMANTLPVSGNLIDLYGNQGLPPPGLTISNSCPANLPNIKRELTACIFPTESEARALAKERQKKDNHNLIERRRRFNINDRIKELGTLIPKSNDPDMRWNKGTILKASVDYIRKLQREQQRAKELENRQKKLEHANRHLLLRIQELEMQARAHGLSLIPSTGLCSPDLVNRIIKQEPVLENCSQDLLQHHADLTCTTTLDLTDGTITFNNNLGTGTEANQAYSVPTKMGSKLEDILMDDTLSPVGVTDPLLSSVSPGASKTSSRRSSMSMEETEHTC
MITF inh conf = MITF inhibitors, retest of hits, confirmation, biochemical, AlphaScreen, triplicate | inhibition, % at 2.6 µM | AlphaScreen MITF homodimerization, biotin/His-MITF beads | shares compounds with MITF inh | hit rate 16% among 4,700;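 active means inhibition above a cutoff derived from the DMSO control wells, cut at about 28% in these data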;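 further: inhibitors lower the bead chemiluminescence by keeping MITF from dimerizing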
AS interf DR = AlphaScreen optical interference compounds, dose response, counter-screen, biochemical, HTS | IC50, µM | hit rate 6% among 480 | shares compounds with MITF inh | AlphaScreen optical interference counterscreen, cell-free; call rule not given here
AlphaScreen intf2 = AlphaScreen optical interference compounds, counter-screen for MITF inhibitor project, biochemical, triplicate; shares compounds with MITF inh; LysRS AlphaScreen counterscreen, signal interference; inhibition, % at 2.6 µM; hit rate 7.6% among 4,700; AID 1259376, 2018;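 active means inhibition above a cutoff derived from the DMSO control wells, cut at about 30% in these data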
A number is an active result; n = inactive; x = no result given; ! = not active in a repeat.

SMILES	TEAD-YAP block	FBW7 activator	GPR151 activ	MITF inh	MITF inh conf	AlphaScreen intf2	others
Oc1c(C(c2ccccn2)N2CCN(c3ccc(F)cc3)CC2)cc(Cl)c2cccnc12 (configuration not stated)	n	n	n	n	x	x
Cc1ccc(-c2cc(C(=O)Nc3ccccc3Br)c3ccccc3n2)cc1	n	n	n	56.0	n	n
C=C(C)CN(CC)Cc1ccc([N+](=O)[O-])o1	n	n	n	65	n	n
CNc1nc(-c2ccc3c(c2)CCN3C(=O)C2CC2)c(C)s1	n	n	n	n	x	x
NCCCC[C@@H]1NC(=O)[C@H]2CN(C(=O)NCc3ccccc3)CCN2C1=O	n	n	n	n	x	x
N#Cc1ccc(OCC(=O)NNC(=O)Nc2ccc(Cl)c(Cl)c2)cc1	n	n	n	n	x	x
COc1ccc(CN2CCN(CCOc3ccccc3C#N)CC2)c(OC)c1OC	n	n	n	69.1	n	n
O=[N+]([O-])c1ccccc1S(=O)(=O)N1CCN(Cc2ccccc2Br)CC1	n	n	n	65	n	n
Cc1cc(CSC(=N)N)c(O)c(C)n1	n	n	n	65	82	n	AS interf DR=n
CCCCOC(=O)c1ccc(NC(=O)CCCC)cc1	n	n	n	n	x	x
O=c1[nH]nc(N/N=C/c2c(O)ccc3ccccc23)c(=O)[nH]1	n	n	n	n	x	x
Cc1nc([N+](=O)[O-])cn1CC(=O)Nc1ccc(F)c(Cl)c1	n	n	n	52.6	n	n
CN(CC(=O)Nc1ccc(C(N)=O)cc1)Cc1ccc(C(C)(C)C)cc1	n	n	n	n	x	x
CC(=O)c1ccc(N2C(=O)c3ccc(C(=O)OC(C)C(=O)c4ccccc4)cc3C2=O)cc1 (configuration not stated)	n	n	n	n	x	x
Cc1nc2ccccc2n1CCc1noc(C2CC2)n1	n	n	n	n	x	x
COc1cccc(CN2CCN(Cc3ccccn3)CC2)c1	n	n	n	51.4	n	n
CCN(CC)c1nc(NCc2ccccc2)nc(N2CCN(Cc3ccc4c(c3)OCO4)CC2)n1	n	n	n	n	x	x
CC1CCCC(N2CCN(Cc3ccccc3F)CC2)C1 (configuration not stated)	n	n	n	63	n	n
COc1ccc(C(=O)NCc2ccccc2)cc1I	n	n	n	n	x	x
Clc1cc(Br)ccc1OCCOCCN1CCNCC1	n	n	n	54	n	n
O=C(CSc1nc2[nH]ncc2c(=O)n1-c1cccc(C(F)(F)F)c1)Nc1ccccc1F	n	n	n	n	x	x
C=CCc1cc(Cl)ccc1OCCNCCO	n	n	n	51.8	n	n
Cc1cccc(C(=O)N2CCN(c3oc(-c4ccc(Cl)cc4)nc3C#N)CC2)c1	n	n	n	75	n	n
O=[N+]([O-])c1ccc(CN2CCC(N3CCN(CCO)CC3)CC2)cc1	n	n	n	53	n	n
CC(C)N1C(=O)CCC1C(=O)NCc1ccc2c(c1)OCO2 (configuration not stated)	n	n	n	n	x	x
SMILES	TEAD-YAP block	FBW7 activator	GPR151 activ	MITF inh	MITF inh conf	AlphaScreen intf2	others
O=C1Nc2ccccc2/C1=C/C=C/c1ccco1	n	n	n	n	x	x
Cn1c(SCC#N)nnc1-c1cnccn1	n	n	n	68.6	n	n
Cc1cccc(OCC(=O)N(C)CCc2ccccn2)c1	n	n	n	62	n	n
C/C=C/c1ccc(OCCCNC2CCCC2)c(OC)c1	n	n	n	51	n	n
CC(NCCCN(C)C)C(=O)NCc1ccco1 (configuration not stated)	n	n	n	56.8	n	n
COc1cc2ccc(=O)oc2cc1O	n	n	n	n	x	x
N#Cc1ccc(/C=N/NC(=O)c2ccccc2O)cc1	n	n	n	n	x	x
Cc1cc(C(C)(C)C)cc(S(=O)(=O)Nc2c(C)n(C)n(-c3ccccc3)c2=O)c1C	n	n	n	n	x	x
COCCNC(=O)c1cc2c(s1)-c1ccccc1SC2	n	n	n	n	x	x
CC(C)NC(=O)c1cc(-c2ccc(Br)cc2)on1	n	n	n	n	x	x
CCOC(=O)CNS(=O)(=O)c1cc(-c2nnc(Nc3cccc(C)c3)c3ccccc23)ccc1C	n	n	n	80	n	n
COCCOC(=O)C1=C(C)NC(C)=C(C#N)C1c1ccccc1OC(F)F (configuration not stated)	n	n	n	n	x	x
O=c1[nH]c(=O)n(-c2ccccc2)c(O)c1/C=N/c1nnc(-c2ccccc2)s1	n	n	n	n	x	x
Cc1nc(C)n(-c2ccc(Nc3cc(-n4cc(N(c5cccnc5)c5cccnc5)cn4)ccn3)cc2)n1	n	n	n	50.8	52.2	n	AS interf DR=n
Cc1ccc(C)c(NC(=O)CCC(=O)Nc2cc(C)ccc2C)c1	n	n	n	n	x	x
Fc1cccc(CN2CCN(C3CCCC3)CC2)c1	n	n	n	52	n	n
CC(C)CC(c1nnnn1Cc1ccc(F)cc1)N1CCN(C)CC1 (configuration not stated)	n	n	n	n	x	x
C[n+]1ccccc1/C=C/c1ccccc1	n	n	n	n	x	x
CCOC(=O)c1ccc(NC(=O)CN2CCN(CC(=O)c3ccco3)CC2)cc1	n	n	n	78.5	n	n
O=C(C1CCCN(C2CCN(Cc3ccccc3)CC2)C1)N1CCN(c2ccccc2)CC1 (configuration not stated)	n	n	n	73	n	n
O=[N+]([O-])c1ccc(N2CCN(CCOCCO)CC2)c([N+](=O)[O-])c1	n	n	n	56.1	n	n
O=C(COC(=O)/C=C/c1ccco1)NCc1ccco1	n	n	n	63	64	n	AS interf DR=n
CC(=O)OCC(=O)Nc1cc(C)cc(C)c1	n	n	n	n	x	x
N#CC1=C(N)Oc2c([nH]c(=O)[nH]c2=O)C1c1cccc([N+](=O)[O-])c1 (configuration not stated)	n	n	n	n	x	x
COc1ccc(C(=O)CN2C(=O)C(C)(C)Oc3ccc(C(=O)N4CCCC4)cc32)cc1	n	n	n	n	x	x
Cc1cc(C)n(CCCNCC(O)COc2ccc(C(=O)c3ccccc3)cc2)n1 (configuration not stated)	n	n	n	59.9	n	n
